# An excerpt weighted towards active compounds, which were near 4.2% of everything screened.
# MITF act = activators of MITF-driven TRPM1 promoter activity in SK-MEL-5 cells. 0.75% of 300,000 active. activation, % at 12.5 µM. SK-MEL-5 TRPM1-promoter luciferase, 24 h; % of positive control, neutral wells = 0;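 active = mean activation of at least 80% with every replicate also reaching 80%; inconclusive = mean reaches 80% but some replicate falls short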;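 note: 0% = neutral control wells and 100% = parthenolide positive control wells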
# FXN GAA850 act = activators of GAA850 frataxin (FXN) promoter; HEK293 lucGAA850 FXN promoter luciferase reporter, 24 h; percent of 10 µM SAHA response; activation, % at 6 µM; 0.56% of 360,000 active; AID 540364;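 active = activation above the average of all compounds screened plus 3 SD, cutoff fixed separately per campaign, cut at about 7.5% in these data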;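 note: 0% = DMSO wells and 100% = 10 µM SAHA wells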
# esBAF inh = SWI/SNF esBAF complex inhibition | AID 602393 | 2% of 350,000 active | mouse ES cells, Bmi1-luciferase knock-in reporter, 24 h; 100% = twice the neutral-well signal | reporter increase, % at 12.5 µM; in the data active = activation above about 40%; inconclusive = no clear call, values can overlap the other calls;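 note: 0% = median of the plate's neutral control wells and 100% = double that signal; a rise in the Bmi1 reporter signal indicates esBAF inhibition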
# Wnt act = Wnt/beta-catenin pathway activation; 1.2% of 300,000 active; Wnt/beta-catenin reporter cell assay, activator, plate reader; activation, % at 9.35 µM; AID 743398; in the data active = activation above about 30%, passing the limit was not always enough; inconclusive = no clear call, values can overlap the other calls;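 note: 0% = neutral control wells and 100% = positive control wells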
# AHR act = activates the human aryl hydrocarbon receptor; AHR-responsive luciferase reporter cells, luminescence; activation, % at 5 µM; 2.5% of 320,000 active; P35869; in the data active = activation above about 47%;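 note: 0% = vehicle wells and 100% = reference agonist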
# Target sequence (P35869 whole entry, looked up): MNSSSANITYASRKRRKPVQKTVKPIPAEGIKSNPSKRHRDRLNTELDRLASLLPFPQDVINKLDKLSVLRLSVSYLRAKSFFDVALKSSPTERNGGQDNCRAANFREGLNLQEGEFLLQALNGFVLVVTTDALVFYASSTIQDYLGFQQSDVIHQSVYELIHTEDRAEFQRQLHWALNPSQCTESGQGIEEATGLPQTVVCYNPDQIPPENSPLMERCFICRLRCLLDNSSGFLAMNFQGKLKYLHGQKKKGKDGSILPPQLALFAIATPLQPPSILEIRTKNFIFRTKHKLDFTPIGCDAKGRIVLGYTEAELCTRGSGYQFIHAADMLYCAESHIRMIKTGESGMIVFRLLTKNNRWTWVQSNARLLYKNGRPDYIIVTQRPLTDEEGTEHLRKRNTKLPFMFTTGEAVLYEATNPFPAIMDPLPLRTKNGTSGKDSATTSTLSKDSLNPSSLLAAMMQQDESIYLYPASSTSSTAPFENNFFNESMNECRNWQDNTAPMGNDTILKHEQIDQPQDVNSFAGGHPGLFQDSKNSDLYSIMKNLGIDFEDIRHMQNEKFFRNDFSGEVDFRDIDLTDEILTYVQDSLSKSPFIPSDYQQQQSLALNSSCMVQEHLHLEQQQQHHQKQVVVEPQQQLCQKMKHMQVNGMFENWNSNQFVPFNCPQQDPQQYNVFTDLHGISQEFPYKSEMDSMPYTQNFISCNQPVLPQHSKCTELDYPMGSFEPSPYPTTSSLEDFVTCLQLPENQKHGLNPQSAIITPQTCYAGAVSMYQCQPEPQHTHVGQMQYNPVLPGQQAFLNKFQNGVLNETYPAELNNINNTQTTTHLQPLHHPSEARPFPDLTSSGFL
# * marks the source's active call; other numbers are inactive results; ? = inconclusive; . = no result shown.
SMILES,MITF act,FXN GAA850 act,esBAF inh,Wnt act,AHR act
C=CCC1(CC=C)CCCN1C(=O)C1CCC(=O)N(CCc2ccc(OC)cc2)C1 (stereo not given),48,3,69*,20,4
CCCNC(=O)C[C@@H]1CC[C@@H]2[C@H](COc3ccc(NC(=O)c4cccc(C(F)(F)F)c4)cc3C(=O)N2C)O1,.,.,2,.,.
CC(=O)Nc1cncc(-c2cnn(CC(C)C)c2)n1,.,4,18,6,.
CC(=O)N(C)C[C@H]1Oc2ncc(C#Cc3ccccc3F)cc2C(=O)N([C@@H](C)CO)C[C@H]1C,.,.,-2,.,.
O=C(Nc1ccc2c(c1)OCO2)c1cc(C2CC2)on1,.,4,32,1,26
Cn1nnc2cc(NC(=O)Nc3cccc(Cl)c3)ccc21,93*,0,?,19,-2
Cc1ccccc1NC(=S)NC(=O)c1cncc(Br)c1,7,2,.,.,41
CCCn1nnc(NC(=O)c2ccc(Br)cc2)n1,57,4,35,-4,3
CCCOc1c(Br)cc(C2C3=C(CCCC3=O)N(CC)C3=C2C(=O)CCC3)cc1OC,4,2,44*,-4,-1
O=C(/C=C/c1ccccc1)Nc1ccc(N2CCCCC2)cc1,33,4,62*,0,0
Cc1ccc(-c2nc3ccccc3nc2NN)cc1,.,4,.,44*,8
CCCCC(CC)c1nnc(NC(=O)c2cccs2)s1 (stereo not given),7,2,.,-1,.
C[C@H]1CN([C@@H](C)CO)C(=O)Cc2cc(NC(=O)Cc3ccccc3)ccc2O[C@H]1CN(C)Cc1ccncc1,.,.,6,.,.
Cc1ccc2nc(-c3ccc(NC(=O)CSc4nc(N)cc(=O)[nH]4)cc3)sc2c1,66,4,?,56*,7
O=[N+]([O-])c1cccc(C(=Nc2ccc(Cl)cc2)NO)c1,.,1,2,2,67*
COc1ccccc1N1CCN(/N=C/c2ccc([N+](=O)[O-])cc2)CC1,.,5,?,13,.
CCC(=O)N(C)C[C@@H]1Oc2cc(-c3ccncc3)ccc2S(=O)(=O)N([C@H](C)CO)C[C@@H]1C,.,.,-4,.,.
Cc1ccc(-n2nc(C)c3c(C)onc3c2=O)cc1,18,-1,.,2,1
COc1ccc(CC(=O)N2CCc3ccccc3C2)cc1,14,2,14,1,.
CCOC(=O)C1(Cc2ccccc2)CCCN(C(=O)c2cnn(CC)c2)C1 (stereo not given),91*,3,65*,24,6
C[C@@H]1CN([C@H](C)CO)C(=O)c2cccc(NC(=O)c3ccncc3)c2O[C@H]1CN(C)Cc1ccc(C(F)(F)F)cc1,.,.,8,.,.
CCCc1cc(C(=O)Nc2ccc(F)cc2F)no1,.,1,68*,18,0
Nc1c(C(=O)NCc2ccco2)nnn1-c1ccccc1,37,0,50*,15,27
C=CCSc1nnc(-c2sc(-c3ccccc3)nc2C)n1C,.,1,.,33*,0
CSc1nc2ccc(NC(=O)c3ccc(Cl)s3)cc2s1,.,6,50*,26,10
SMILES,MITF act,FXN GAA850 act,esBAF inh,Wnt act,AHR act
CN(C)c1ccc(NC(=O)Nc2ccc3snnc3c2)cc1,65,0,69*,.,34
COc1ccccc1-c1cc2nc(NCCOc3ccccc3)ccn2n1,.,1,4,0,.
COc1ccccc1CN1[C@H](C(=O)NCCc2ccncc2)[C@@H](CO)[C@@H]2Cn3c(cccc3=O)[C@@H]21,.,.,-2,.,.
c1ccc2c(c1)CC/C2=N/Nc1nc2ccccc2[nH]1,82*,6,6,7,48*
O=[N+]([O-])c1cccc(/C=N/n2c(-c3cccnc3)n[nH]c2=S)c1,-4,0,.,3,14
O=C(c1cccn2c(=O)c3cc(Cl)ccc3nc12)N1CCOCC1,10,1,1,.,91*
NC(=O)Nc1ccc(C(=O)OCC(=O)Nc2sccc2C(N)=O)cc1,8,3,-2,3,.
Cc1ccc(S(=O)(=O)Nc2ccc3c(c2)C(=O)N([C@H](C)CO)C[C@@H](C)[C@@H](CN(C)C(=O)NC(C)C)OCCCC[C@@H](C)O3)cc1,.,.,-8,.,.
C[C@H](CO)N1C[C@H](C)[C@H](CN(C)Cc2ccc(Oc3ccccc3)cc2)Oc2ccc(NC(=O)Nc3ccc4c(c3)OCO4)cc2CC1=O,.,.,1,.,.
COC(=O)C(C)N1C(=O)S/C(=C/c2cc(C)n(C(C)C)c2C)C1=O (stereo not given),86*,3,.,38*,3
COc1ccc(OC)c(/C=N/Nc2cc(C)nc(N3CCOCC3)n2)c1,.,1,.,-2,68*
Oc1ccc(-c2nnc(-c3ccc(O)cc3)nn2)cc1,.,3,13,77*,-1
CNC[C@H]1Oc2ccc(NS(=O)(=O)c3ccccc3)cc2C(=O)N([C@@H](C)CO)C[C@H]1C,.,.,-2,.,.
Cc1nc(NC(=O)c2ccccc2)sc1Cc1ccc2c(c1)OCO2,25,3,53*,.,16
CCCCn1cnc2c(SCc3ccccc3)nc(N)nc21,45,7,50*,14,.
CCC(=O)NC1=C(Nc2ccc(N)cc2)C(=O)c2ccccc2C1=O,13,8,-6,34*,55*
CCCCSc1nc(C(=O)O)cc(=O)[nH]1,-8,-1,-1,38*,-3
COc1ccccc1OCCNC(=O)c1ccc2c(c1)OCCO2,59,3,8,52*,25
Cc1nn(C(=O)c2cc3sccc3[nH]2)c(C)c1C,45,7,84*,2,71*
Cc1ccc(C)c(NC(=O)c2cc3ccccc3o2)c1,.,2,74*,3,.
COC(=O)c1[nH]c2cc(C)ccc2c1NC(=O)CN1CCCc2ccccc21,9,3,20,.,67*
C=CCn1c(C)nnc1SCC(=O)c1[nH]c(C)c(C(C)=O)c1C,-6,-2,7,2,41
O=C(NCC[C@H]1CC[C@@H](NC(=O)C2CCC2)[C@@H](CO)O1)c1cnccn1,.,.,-6,.,.
O=C(NCCc1ccc(Cl)cc1)c1cnc2n(c1=O)CCS2,26,2,21,-3,9
CNC(=O)/C(C#N)=C/c1c(N2CCN(c3ccc(OC)cc3)CC2)nc2c(C)cccn2c1=O,6,3,-5,6,55*
SMILES,MITF act,FXN GAA850 act,esBAF inh,Wnt act,AHR act
Cc1noc(C)c1NC(=O)Nc1ccc2c(c1)C(=O)N([C@H](C)CO)C[C@H](C)[C@H](CN(C)Cc1ccc(C(F)(F)F)cc1)OCCCC[C@H](C)O2,.,.,-2,.,.
COc1ccccc1-c1cnc(C(O)c2ccc(C)cc2)[nH]1 (stereo not given),.,0,55*,1,.
C[C@H](CO)N1C[C@H](C)[C@H](CN(C)S(=O)(=O)c2ccc(F)cc2)OCCCC[C@H](C)Oc2ccc(NS(C)(=O)=O)cc2C1=O,.,.,4,.,.
C/C(=N\NC(=O)c1ccccn1)c1ccc(Cl)cc1,.,5,.,47*,-1
O=c1[nH]c(CSc2nc3ccccc3s2)nc2cc(Cl)ccc12,.,.,.,-2,53*
COCc1c(C#N)c(NCCc2ccc(F)cc2)nc(C)c1[N+](=O)[O-],-8,4,.,-2,76*
COc1ccc(NC(=O)N(C)C[C@H]2OCCCC[C@H](C)Oc3ccc(N(C)C)cc3C(=O)N([C@@H](C)CO)C[C@@H]2C)cc1,.,.,3,.,.

# Source: PubChem BioAssay (several laboratories)
